Screening results from PubChem.
CHOP inh = blocks CHOP induction under ER stress. CHO-K1 CHOP-promoter luciferase, tunicamycin-induced, 15-18 h. inhibition, % at 10 µM. hit rate 3.8% among 220,000. AID 2732;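 active means compounds that reduced the stress-induced luciferase reporter signal by more than about 70% of percent inhibition, limit read from the data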
RAM inhibit = blocks the yeast RAM network. S. cerevisiae dse1pr::URA3 reporter, 5-FOA growth OD615, 2 d; analog-sensitive cbk1-as2 kinase mutant strain. inhibition, % at 50 µM. hit rate 1.8% among 190,000;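 active means inhibition above a set limit, 3 SD over mean compound inhibition, cut at about 8.4% in these data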;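 further: inhibition rescues growth on 5-FOA so higher OD means more RAM inhibition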
WT yeast gro inh = growth inhibition of WT yeast, mitochondrial fusion screen. inhibition, % at 10 µM. mitochondrial fusion phenotypic screen, WT strain. hit rate 2.1% among 190,000. AID 1362; in the data active means inhibition above about 58%; tested in S. cerevisiae
L major viab = inhibitors of Leishmania major promastigote growth | Leishmania major promastigotes, resazurin fluorescence viability | inhibition, % at 10 µM | hit rate 9% among 200,000 | AID 1063; in the data active means inhibition above about 50%;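 further: promastigotes grown with compound for 44 hours at 28 °C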
Each line names hits and unclear results; the compound was inactive in the other large screens. Only some compounds are listed: those with a hit (about 13% of all), similar ones and a draw of the others.

CC1(C)Cc2nc3oc4c(NCCCN5CCOCC5)ncnc4c3cc2CO1	none (no result: RAM inhibit, WT yeast gro inh, L major viab)
Cc1cc(C(C)(C)C)oc1C(=O)N(CC(=O)NC1CCCC1)c1cccc(C(F)(F)F)c1	CHOP inh 83
O=C(Nc1nc(-c2ccco2)c(-c2ccco2)s1)C1CCC1	L major viab 86
NC(=O)c1ccsc1NC(=O)CSc1ccccc1F	none
COC(=O)c1cc(-c2ccc(Cl)cc2Cl)n[nH]1	none
CCCc1cc(NC(=O)CCl)n(-c2ccccc2)n1	L major viab 51
Cc1cccc(C)c1Nc1nnc(SCC(=O)Nc2ncc(C(F)(F)F)cc2Cl)s1	none
Cc1nc2ccccc2c(=O)n1NC(=O)/C=C/c1ccccc1Cl	L major viab 69
COc1cc(OC)cc(-c2nnc(Nc3nc4c(F)cccc4s3)o2)c1	none
CC(=O)c1cccc(CN2CCN(CCc3ccccc3)C(CCO)C2)c1 (stereo unspecified)	L major viab 67.6
COc1ccc(/C=C/C(=O)Nc2cc(C(F)(F)F)ccc2Cl)cc1	CHOP inh 74
Nc1ccc2c(c1)C(=O)Cc1ccccc1S2	none
COCCn1c(-c2ccc(OC(F)(F)C(F)C(F)(F)F)cc2)nc2c1c(=O)[nH]c(=O)n2CC(C)C (stereo unspecified)	CHOP inh 73
NC(=O)CC(NC(=O)c1ccccc1)c1ccc(NCCc2ccc(F)cc2)c([N+](=O)[O-])c1 (stereo unspecified)	CHOP inh 91.8 (no result: RAM inhibit, WT yeast gro inh, L major viab)
COc1ccc(-n2cc(CNCCN3CCOC3=O)c(-c3ccccc3Cl)n2)cc1	none (no result: RAM inhibit, WT yeast gro inh, L major viab)
Cc1ccc(C(=O)/C=C/c2c[nH]c3ccccc23)cc1	CHOP inh 81
Cc1cc(C(=O)Nc2c(C)nn(Cc3ccc(F)cc3)c2C)on1	CHOP inh 81
Cc1ccc(SCCC(=O)Nc2ccc(Br)c(C)c2)cc1	none
CC/C(=C(\c1ccccc1)c1ccc(OCCN(C)C)cc1)c1ccccc1	none (no result: RAM inhibit, WT yeast gro inh, L major viab)
CCOC12NC(=O)CC(=O)N1C(c1ccccc1)=CS2 (stereo unspecified)	RAM inhibit 9.9
COCCNC(=S)Nc1ccccc1Cc1ccccc1	none
CN(C)CCCOc1ccc(C(C)(C)c2ccccc2)cc1	L major viab 100
CN1CCS/C1=C/C=C1\SC(=S)N(CC(=O)O)C1=O	none
Cc1c(C(=O)Oc2cccc3cccnc23)oc2ccccc12	L major viab 98
CN(C)C(CNC(=O)/C=C/c1cccc(Cl)c1)c1ccccc1 (stereo unspecified)	L major viab 75
COC(=O)c1cc([N+](=O)[O-])ccc1N1CCN(Cc2ccccc2)CC1	none
Cc1c(C=O)c2ccccn2c1C(=O)c1cccs1	none
COc1cccc(NC(=O)CSc2nc3c(c(=O)n2C)SC(C)C3)c1 (stereo unspecified)	CHOP inh 79
Cc1cccc(NC(=O)c2nc[nH]c2C(=O)N[C@@H](C)C(=O)OCc2ccccc2)c1	CHOP inh 90 (no result: RAM inhibit, WT yeast gro inh, L major viab)
COc1ccc(/C=N\NC(=S)SCN2C(=O)C3CCC(C)(C2=O)C3(C)C)cc1 (stereo unspecified)	none
CC(Nc1cc(N2CCOCC2)ccc1[N+](=O)[O-])c1ccccc1 (stereo unspecified)	CHOP inh 73
CC(=O)c1cccc(CN2CCN(Cc3ccc(F)cc3)C(CCO)C2)c1 (stereo unspecified)	L major viab 87.2
COc1ccccc1Nc1ncnc2c1cnn2-c1cccc(C)c1	none
C[C@H](NC(=O)OC(C)(C)C)C(=O)N/N=C/c1ccc2nccnc2c1	none (no result: RAM inhibit, WT yeast gro inh, L major viab)
CSc1nc(C)c(Cc2ccccc2)c(=O)[nH]1	none
CCCOC(=O)c1ccc(NC(=O)C(=O)NCC2CCCO2)cc1 (stereo unspecified)	L major viab 55
COc1cc2nc(N3CCNCC3)nc(N)c2cc1OC	CHOP inh 70.2
CC(C)(C(=O)Nc1nccs1)c1ccccc1	none
O=C(/C=C/c1c[nH]c2ccccc12)c1ccccc1	none
COc1ccc(C(=O)NC(C(=O)NCCc2ccc3c(c2)OCCO3)C(C)C)cc1 (stereo unspecified)	none
O=C(O)CCCC(=O)Nc1cccc(C(=O)Nc2ccccc2C(=O)O)c1	none
COC(=O)c1ccc(Cl)c(NS(=O)(=O)c2ccc3c(c2)OCCO3)c1	L major viab 80 (no result: CHOP inh)
NNc1nc(-c2ccccc2)cc(-c2ccccc2O)n1	L major viab 89
COC(=O)CNC(c1ccccc1)c1cc(Cl)ccc1NC(=O)c1cccc(Cl)c1 (stereo unspecified)	WT yeast gro inh 58
CCN(C(=O)COC(=O)c1cccnc1Nc1cccc(C(F)(F)F)c1)C1CCS(=O)(=O)C1 (stereo unspecified)	L major viab 59
O=c1c2c(nc(NCCO)n1CC1CCCCC1)-c1ccccc1CC21CCCC1	WT yeast gro inh 69, L major viab 91
COCCCNC(=O)c1c(N)n(/N=C/c2ccccn2)c2nc3ccccc3nc12	none (no result: CHOP inh)
O=C(c1ccc(Cl)cc1)C1CCCN(Cc2cccn2-c2ccccn2)C1 (stereo unspecified)	none
CCOc1ccc(C(=O)Nc2ccc(Cl)cn2)cc1Cl	RAM inhibit 8.7
CC(C)(C)NC(=O)COC(=O)c1ccccc1OCC(=O)Nc1ccc(Br)cc1	none
CC1(c2ccccc2)NC(=O)N(N)C1=O (stereo unspecified)	none
COc1ccccc1/C=C/C(=O)NCc1cccnc1	none
COc1ccc(C(=NNc2ccccc2C(=O)O)c2ccc(OC)cc2)cc1	WT yeast gro inh 82
CCCCCCc1cc2cc(S(=O)(=O)c3ccc(F)c(Cl)c3)c(=O)oc2cc1O	CHOP inh 91
CCCCNc1c(C(=O)OCC)c(C)nc2c1cnn2CC	none (no result: RAM inhibit, WT yeast gro inh, L major viab)
COc1ccccc1OCC(=O)NC1CCCCCC1	none
Cc1ccc(S(=O)(=O)NCc2ccco2)c(C)c1C	WT yeast gro inh 74
C=CCNc1nc(-c2ccccn2)nnc1-c1ccccc1	L major viab 100
NC(=O)/C(=C/c1ccco1)C(N)=S	none (no result: RAM inhibit, WT yeast gro inh, L major viab)
Cn1c(=NC(=O)c2ccccc2[N+](=O)[O-])sc2cc(S(C)(=O)=O)ccc21	none
CCc1ccc(NC(=O)CCNS(=O)(=O)c2cccc3nonc23)cc1	none
CCn1c(SCC(=O)Nc2ccc3c(c2)c2ccccc2n3CC)nnc1-c1cnccn1	L major viab 99
Cc1ccc(OC(C)C(=O)Nc2ccc(C)c(S(=O)(=O)Nc3ccc(C)cc3C)c2)cc1 (stereo unspecified)	L major viab 67
O=C(CCN1CCOCC1)Nc1c(-c2ccccc2)c2cc(Br)ccc2[nH]c1=O	none
c1ccc(-c2noc(CN3CCN(c4ccccc4)CC3)n2)cc1	CHOP inh 85.8
COc1ccc(/C=N/NC(=S)SC)cc1OC	WT yeast gro inh 61
